In the supplement of paper PMC11537057:
Counter-ions that a name gives are not always drawn. ± gives the standard deviation of the averaged measurements. Over roughly 1,700 compounds, “cell number in HSV-1-infected wells relative to infected DMSO wells (H2B-RFP signal)” has its median near 100; the highest 2% begin near 140. Shown is part of a subset that was picked to be rich in the highest values.

Tested on: A549 infected with HSV-1
Test: cell number in HSV-1-infected wells relative to infected DMSO wells (H2B-RFP signal); higher = more surviving cells (uninfected or antiviral-protected wells give about 200%; low = toxicity)
Conditions: 10 µM; 48 h; MOI: 0.1
Experimental: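 Selleck FDA-approved library (L1300) screened in duplicate at 10 µM on A549 H2B-mRuby cells in 384-well plates, infected with HSV-1 strain 17 YFP-ICP4 at MOI 0.1 one hour before drug addition. Imaged after 2 days at 37°C. Cell growth (H2B-RFP) and infection (ICP4-YFP) are expressed as % of DMSO-treated wells. Hits: growth >90% and infection <20% of DMSO.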

| Structure (SMILES) | cell number in HSV-1-infected wells |
| --- | --- |
| Cc1c(O)cccc1C(=O)N[C@@H](CSc1ccccc1)[C@H](O)CN1C[C@H]2CCCC[C@H]2C[C@H]1C(=O)NC(C)(C)C [Nelfinavir Mesylate] | 157 ± 33% |
| CC(C)(CO)C(O)C(=O)NCCC(=O)O [Calcium D-Panthotenate] | 118 ± 22% |
| N[C@@H](CS)C(=O)O [L-Cysteine HCl] | 129 ± 9.3% |
| CCCCS(=O)(=O)N[C@@H](Cc1ccc(OCCCCC2CCNCC2)cc1)C(=O)O [Tirofiban Hydrochloride] | 128 ± 12% |
| COc1ccc(C[C@H](N)C(=O)N[C@H]2[C@@H](O)[C@H](n3cnc4c(N(C)C)ncnc43)O[C@@H]2CO)cc1 [Puromycin 2HCl] | 41.2 ± 1.6% |
| Nc1ccn([C@H]2CC[C@@H](CO)O2)c(=O)n1 [Zalcitabine] | 105 ± 7% |
| Nc1ccn([C@@H]2O[C@H](CO)[C@@H](O)[C@@H]2O)c(=O)n1 [Cytarabine hydrochloride] | 51.7 ± 21% |
| Nc1ccn(C[C@@H](CO)OCP(=O)(O)O)c(=O)n1 [Cidofovir] | 164 ± 11% |
| Nc1ccn([C@@H]2O[C@H](CO)[C@@H](O)[C@@H]2O)c(=O)n1 [Cytarabine] | 44.2 ± 11% |
| Nc1c(Br)cc(Br)cc1CN[C@H]1CC[C@H](O)CC1 [Ambroxol] | 63.56 ± 0.013% |
| Nc1c(Br)cc(Br)cc1CN[C@H]1CC[C@H](O)CC1 [Ambroxol HCl] | 117 ± 21% |
| CC(C)C[C@H](NC(=O)[C@@H](NC(=O)c1cccc(-c2ccccc2)n1)[C@@H](C)O)B(O)O | 79.7 ± 13% |
| O=C1/C(=C2\Nc3ccc(S(=O)(=O)O)cc3C2=O)Nc2ccc(S(=O)(=O)O)cc21 [Indigo carmine] | 126 ± 4.3% |
| OC[C@@H](O)CN1CCN(c2ccccc2)CC1 [Levodropropizine] | 99.4 ± 1.6% |
| CCC1(c2c[nH]cn2)Cc2ccccc2C1 [Atipamezole] | 103 ± 19% |
| CCC1(c2c[nH]cn2)Cc2ccccc2C1 [Atipamezole hydrochloride] | 95.8 ± 8.9% |
| CCCCC(CC)COC(=O)C(C#N)=C(c1ccccc1)c1ccccc1 (stereo not given) [Octocrylene] | 115 ± 4.8% |
| CCOC(=O)[C@H]1O[C@@H]1C(=O)N[C@@H](CC(C)C)C(=O)NCCC(C)C [Aloxistatin] | 150.2 ± 0.33% |
| C[C@]1(COc2ccc(N3CCC(Oc4ccc(OC(F)(F)F)cc4)CC3)cc2)Cn2cc([N+](=O)[O-])nc2O1 [Delamanid] | 117 ± 18% |
| OC[C@@H](O)[C@@H](O)[C@H](O)[C@@H](O)CO [Sorbitol] | 97.2 ± 17% |
| OC[C@@H](O)[C@@H](O)[C@H](O)[C@H](O)CO [D-Mannitol] | 107 ± 11% |
| OC[C@@H](O)[C@H](O)[C@@H](O)CO [Xylitol] | 146 ± 3% |
| Cn1nnc(-c2ccc(-c3ccc(N4C[C@H](CO)OC4=O)cc3F)cn2)n1 [Tedizolid] | 104 ± 5.8% |

| Structure (SMILES) | cell number in HSV-1-infected wells |
| --- | --- |
| CCCCCCCCCCCCCCCC(=O)O[C@@H]1[C@@H](O)[C@@H](O)[C@@H]([C@H](NC(=O)[C@@H]2C[C@@H](CCC)CN2C)[C@H](C)Cl)O[C@@H]1SC [Clindamycin palmitate HCl] | 85.3 ± 3.2% |
| Cc1cc(-c2ccccc2)nnc1NCCN1CCOCC1 [Minaprine dihydrochloride] | 94.3 ± 12% |
| Cc1ccccc1-c1cc(N2CCN(C)CC2)ncc1N(C)C(=O)C(C)(C)c1cc(C(F)(F)F)cc(C(F)(F)F)c1 [Netupitant] | 146 ± 30% |
| CN1CCC(=C2c3ccccc3CCn3c(C=O)cnc32)CC1 [Alcaftadine] | 127.9 ± 0.97% |
| CCOC(=O)CCC(=O)O[C@H]1[C@H](O[C@@H]2[C@@H](C)[C@H](O[C@H]3C[C@@](C)(OC)[C@@H](O)[C@H](C)O3)[C@@H](C)C(=O)O[C@H](CC)[C@@](C)(O)[C@H](O)[C@@H](C)C(=O)[C@H](C)C[C@@]2(C)O)O[C@H](C)C[C@@H]1N(C)C [Erythromycin Ethylsuccinate] | 118 ± 17% |
| C[C@@H](O)[C@@H]1NC(=O)[C@H](CCCCN)NC(=O)[C@@H](Cc2c[nH]c3ccccc23)NC(=O)[C@H](Cc2ccccc2)NC(=O)[C@@H](NC(=O)[C@H](N)Cc2ccccc2)CSSC[C@@H](C(=O)N[C@H](CO)[C@@H](C)O)NC1=O [Octreotide Acetate] | 96.3 ± 13% |
| CC(O)C(=O)O.N (stereo not given) [Ammonium lactate] | 91.3 ± 9.4% |
| CCn1c(=O)c(-c2cc[nH]n2)cc2c(C)nc(N)nc21 | 79.6 ± 6.9% |
| CC1(C)S[C@@H]2[C@H](NC(=O)[C@H](N)c3ccccc3)C(=O)N2[C@H]1C(=O)OCOC(=O)[C@@H]1N2C(=O)C[C@H]2S(=O)(=O)C1(C)C [Sultamicillin] | 104 ± 5.9% |
| COc1cc(S(=O)(=O)O)ccc1O [Sulfogaiacol] | 98.6 ± 40% |
| O=C(Nc1nc2cccc(-c3ccc(CN4CCS(=O)(=O)CC4)cc3)n2n1)C1CC1 [Filgotinib (GLPG0634)] | 76.8 ± 6.2% |
| C=C1[C@H](CO)[C@@H](O)C[C@@H]1n1cnc2c(=O)[nH]c(N)nc21 [Entecavir Hydrate] | 150 ± 12% |
| Nc1nc2c(ncn2COCCO)c(=O)[nH]1 [Aciclovir] | 225 ± 2.6% |
| O=c1[nH]cnc2c1ncn2[C@@H]1O[C@H](CO)[C@@H](O)[C@H]1O [Inosine] | 126 ± 7.8% |
| O=c1[nH]cnc2c1ncn2[C@H]1CC[C@@H](CO)O1 [Didanosine] | 99.6 ± 8.7% |
| Nc1nc2c(ncn2COC(CO)CO)c(=O)[nH]1 [Ganciclovir] | 192.4 ± 0.4% |
| C=C1[C@H](CO)[C@@H](O)C[C@@H]1n1cnc2c(=O)[nH]c(N)nc21 [Entecavir] | 130 ± 39% |
| CC(C)[C@H](N)C(=O)OCCOCn1cnc2c(=O)nc(N)[nH]c21 [Valaciclovir HCl] | 167 ± 22% |
| CS(=O)(=O)Nc1cc2occ(NC=O)c(=O)c2cc1Oc1ccccc1 [Iguratimod] | 108 ± 15% |
| CC(C)OC(=O)CCC/C=C\C[C@@H]1[C@@H](/C=C/[C@@H](O)COc2cccc(C(F)(F)F)c2)[C@H](O)C[C@@H]1O [Travoprost] | 39.8 ± 12% |
| C[C@@H](O)[C@H]1C(=O)N2C(C(=O)[O-])=C(SC3Cn4cnc[n+]4C3)[C@H](C)[C@H]12 (stereo not given in full) [Biapenem] | 91.1 ± 10% |
| O=C(O)C(=O)O.[NH-][C@@H]1CCCC[C@H]1[NH-].[Pt+2] [Oxaliplatin] | 64.1 ± 10% |
